The values below come from PubChem BioAssay.

The nature of test [1]: resazurin metabolic signal in HepG2 cells – cell-based, resazurin fluorescence, 24 h, PK04 Diversity Set, profiling panel (AID 1172). The note with it: HepG2 viability, higher = more signal.
Test [2] can be described thus: budding yeast growth changes without added modifier – OD600, strain BY4716, 24 h, basal condition, primary screen (AID 1173). Conditions: S. cerevisiae BY4716 growth, OD600, 24 h; higher = more signal, called active from +8 up or from −8 down.
Test [3] can be described thus: viability profiling in MM1S myeloma cells – cell-based, resazurin fluorescence, basal, 24 h, PK04 Diversity Set, profiling panel (AID 1174).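 Note: MM1S multiple myeloma cell line.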 Conditions: higher = more signal, called active from +8 up or from −8 down. In general terms: The colour change of resazurin is a common sign of viable cells or microbes.
Test [4] concerns the target Dihydroorotate dehydrogenase (quinone), mitochondrial (Plasmodium falciparum (isolate 3D7)) (UniProt Q08210). The test is described as follows: inhibition of P. falciparum DHODH – biochemical, C-terminal His tag, absorbance 600 nm, primary screen (AID 1175).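 Note: recombinant parasite enzyme with a five histidine tag at its C terminus.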 The note with it: PfDHODH enzyme, DCIP absorbance 600 nm; higher = more signal, called active from +8 up or from −8 down.

Test [5] can be described thus: inhibition of PAO1 biofilm formation – strain PAO1, LB-PBS medium, absorbance 600 nm, primary screen (AID 1176). Conditions: P. aeruginosa PAO1 growth/biofilm, A600, 12 h; higher = more signal.
A short description of test [6]: growth modulation of vineyard yeast isolate – strain RM11-1a, OD600, basal, 24 h, primary screen (AID 1177).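 Note: cultures grown under basal conditions with no added stressor.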 Conditions: S. cerevisiae RM11-1a growth, OD600, 24 h; higher = more signal, called active from +8 up or from −8 down.
The nature of test [7]: growth of efflux-deficient E. coli DRC39 – strain DRC39, OD650, 24 h, E. coli filamentation inducers, primary screen (AID 1178).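 Note: growth measured as culture turbidity by optical density at 650 nm.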 The note with it: E. coli DRC39 acrAB, higher = more signal, called active from +8 up or from −8 down.
Test [8] is described as follows: growth of efflux-deficient E. coli DRC39 – strain DRC39, OD650, 48 h, E. coli filamentation inducers, primary screen (AID 1179).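 Note: screen aims at cell division blockers that make cells filament.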 Conditions: E. coli DRC39 delta-acrAB growth, higher = more signal, called active from +8 up or from −8 down.
A short description of test [9]: viability profiling in RPMI8226 myeloma cells – cell-based, resazurin fluorescence, basal, 24 h, PK04 Diversity Set, profiling panel (AID 1180).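 Note: RPMI8826 multiple myeloma cell line at 5000 cells per well.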 The note with it: higher = more signal.
The target of test [10] is E3 ubiquitin-protein ligase XIAP (Homo sapiens) (UniProt P98170). In words: small molecules binding XIAP protein – biophysical, small-molecule microarray, fluorescence 635 nm, primary screen (AID 1181).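 Note: score merges 667 nm emission and signal to noise over triplicate slides.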 Conditions: higher = more signal.
E3 ubiquitin-protein ligase XIAP (Homo sapiens), sequence (P98170 whole entry, looked up, the tested form may be a part): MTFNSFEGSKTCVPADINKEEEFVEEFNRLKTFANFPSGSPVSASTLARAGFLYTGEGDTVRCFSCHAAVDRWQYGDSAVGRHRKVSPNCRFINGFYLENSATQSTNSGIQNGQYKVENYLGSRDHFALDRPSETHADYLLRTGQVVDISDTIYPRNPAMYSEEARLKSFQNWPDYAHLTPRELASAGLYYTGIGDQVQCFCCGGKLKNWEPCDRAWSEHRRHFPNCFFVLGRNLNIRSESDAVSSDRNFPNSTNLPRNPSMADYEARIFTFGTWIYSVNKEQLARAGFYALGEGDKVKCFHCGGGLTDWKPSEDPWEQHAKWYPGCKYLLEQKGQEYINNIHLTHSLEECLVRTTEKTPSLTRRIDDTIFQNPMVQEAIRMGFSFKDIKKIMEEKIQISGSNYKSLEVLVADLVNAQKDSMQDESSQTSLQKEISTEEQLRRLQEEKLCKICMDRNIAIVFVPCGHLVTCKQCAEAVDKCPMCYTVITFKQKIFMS
Test [11] concerns XIP peptide (Xip251-270) binding. In words: XIP fragment 251-270 binding compounds – biochemical, small-molecule microarray, fluorescence 635/667 nm, 0.1 µg/mL protein, primary screen (AID 1182). Conditions: fluorescent protein binding, 635 nm, higher = more signal, called active from +8 up or from −8 down.
Test [12] concerns XIP peptide (Xip251-270). The test is described as follows: compounds binding XIP fragment 251-270 – biochemical, small-molecule microarray, fluorescence 635/667 nm, 0.5 µg/mL protein, primary screen (AID 1183). Conditions: fluorescence 635 nm, higher = more signal.
Test [13] can be described thus: blood-stage malaria parasite viability loss – strain 3D7, DAPI fluorescence, 100 nL, primary screen (AID 1184).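 Note: parasites grown inside human red blood cells in medium with human serum.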 The note with it: P. falciparum 3D7 growth, 3 d, higher = more signal.
Test [14] concerns the target Homeobox protein Hox-A13 (Mus musculus) (UniProt Q62424). In words: disruptors of Hoxa13 oligonucleotide interaction – biochemical, fluorescence polarization, labeled oligonucleotide, primary screen (AID 1185). Conditions: Hoxa13:DNA binding, 15 min, higher = more signal, called active from +8 up or from −8 down.
The nature of test [15]: blockers of DNA damage checkpoint Chk1 activation – imaging, HeLa, hydroxyurea, phospho-Chk1 antibody, percent positive cells, primary screen (AID 1186). Conditions: hydroxyurea-induced phospho-Chk1 immunofluorescence imaging, higher = more signal.
The nature of test [16]: blockers of DNA damage checkpoint Chk1 activation – imaging, HeLa, hydroxyurea, phospho-Chk1 nuclear intensity, primary screen (AID 1187). Conditions: hydroxyurea-induced phospho-Chk1 immunofluorescence imaging, higher = more signal.

The source made the active and inactive calls. Unless noted, the rule behind the calls is not given here.

Dihydroorotate dehydrogenase (quinone), mitochondrial (Plasmodium falciparum (isolate 3D7)), sequence (Q08210 whole entry, looked up): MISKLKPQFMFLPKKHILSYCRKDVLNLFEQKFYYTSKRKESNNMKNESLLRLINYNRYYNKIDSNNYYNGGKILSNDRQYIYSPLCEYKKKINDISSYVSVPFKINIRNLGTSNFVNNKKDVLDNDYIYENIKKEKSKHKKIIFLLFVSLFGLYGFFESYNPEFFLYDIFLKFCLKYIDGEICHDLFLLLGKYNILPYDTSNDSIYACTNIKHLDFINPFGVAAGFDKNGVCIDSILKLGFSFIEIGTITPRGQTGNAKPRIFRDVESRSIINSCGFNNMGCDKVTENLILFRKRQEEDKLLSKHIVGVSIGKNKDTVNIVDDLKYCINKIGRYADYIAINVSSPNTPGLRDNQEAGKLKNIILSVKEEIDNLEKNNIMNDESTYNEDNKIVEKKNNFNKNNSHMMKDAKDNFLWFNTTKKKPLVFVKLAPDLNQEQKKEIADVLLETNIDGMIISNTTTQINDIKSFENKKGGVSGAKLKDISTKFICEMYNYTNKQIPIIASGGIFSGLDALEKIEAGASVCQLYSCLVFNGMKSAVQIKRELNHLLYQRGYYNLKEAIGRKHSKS
Homeobox protein Hox-A13 (Mus musculus), sequence (Q62424 whole entry, looked up): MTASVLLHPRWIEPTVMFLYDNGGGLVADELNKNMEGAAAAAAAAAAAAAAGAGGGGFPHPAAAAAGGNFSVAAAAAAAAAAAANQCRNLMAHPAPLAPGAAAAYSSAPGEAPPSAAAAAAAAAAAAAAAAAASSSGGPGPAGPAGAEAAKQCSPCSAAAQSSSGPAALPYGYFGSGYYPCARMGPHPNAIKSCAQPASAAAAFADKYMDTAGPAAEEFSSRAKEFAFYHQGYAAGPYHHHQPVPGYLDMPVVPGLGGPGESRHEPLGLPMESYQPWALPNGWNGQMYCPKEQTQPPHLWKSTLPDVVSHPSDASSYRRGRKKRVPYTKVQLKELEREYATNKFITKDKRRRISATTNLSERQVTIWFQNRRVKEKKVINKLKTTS

Consider `CCOC(=O)C[C@H]1[C@H](OC(=O)c2ccc(-c3ccccc3)cc2)[C@@H](NC(=O)c2ccccc2)c2cc(OCCCO)ccc2N1C(=O)Cc1ccc(OC)cc1`, for which the z-score in [1] was -0.161; in [2], 0.742 (inactive); in test [3], 0.393 (inactive); in test [5], 0.845 (inactive); in test [6], 1.47 (inactive); in test [7], 0.835 (inactive). The z-score in [8] was 0.451 (inactive); in [9], -0.041; in [13], -1.09; in test [14], -1.36 (inactive); in test [15] it was -0.0036 (inactive); in test [16], 0.16 (inactive). Moreover, the composite z-score in test [4] is 0.593 (inactive); in test [10], -0.0936; in test [11], -0.11 (inactive); in [12], -0.664.

For `C=C(CCCC)/C(=C/C[C@H](OC(C)=O)c1ccccc1OCCO)c1cnc2ccccc2c1`, the z-score is -0.671 in test [1]; -0.468 (inactive) in test [2]; -1.37 (inactive) in test [3]; 0.26 (inactive) in [5]; 1.15 (inactive) in test [6]; -0.709 (inactive) in [7]. Moreover, the z-score in test [8] was -0.742 (inactive); in test [9], -0.905; in test [13], -2.52; in test [14], -5.13 (inactive); in [15] it was 0.444 (inactive); in test [16] it was 0.328 (inactive). The composite z-score in [4] is -5.76 (inactive); in [10] it was -0.13; in test [11], 2.68 (inactive); in test [12], 0.657.

With `COCCCNC(=O)[C@@H]1c2ccccc2C(=O)N(Cc2ccccc2OC)[C@H]1c1ccc(CO)cc1`, the z-score in test [1] was 1.13; in test [2], -0.993 (inactive); in test [3], 1.71 (inactive); in test [5] it was 1.23 (inactive); in test [6], -0.839 (inactive); in test [7] it was 0.342 (inactive). The z-score in test [8] was 0.261 (inactive); in test [9] it was 1.14; in test [13] it was -1.99; in test [14], -2.85 (inactive); in test [15], -0.481 (inactive); in [16], -0.576 (inactive). The composite z-score in test [4] was 0.253 (inactive); in test [10] it was 0.0472; in [11], 0.694 (inactive); in test [12], -0.0218.

For the molecule `CCCCC(O)C1C=CC2C(=O)N(C)C(=O)C2N1N1CCCCC1` (stereo not given), the z-score in test [1] is -1.12; in test [2], 1.96 (inactive); in [3] it was -1.5 (inactive); in test [5], 0.971 (inactive); in [6], 1.64 (inactive); in test [7], -0.83 (inactive). For the same molecule, the z-score was -0.412 (inactive) in test [8]; -1.9 in test [9]; -0.133 in test [13]; -6.77 (inactive) in [14]; 0.492 (inactive) in test [15]; 0.154 (inactive) in [16]. Also, the composite z-score in [4] is 1.23 (inactive); in [10] it was 0.547; in test [11], 0.0433 (inactive); in test [12] it was 0.941.

Regarding `COc1cc2c(cc1OC)CN(C(=O)[C@H]1[C@@H]3C(=O)O[C@@H](c4ccccc4)[C@@H](c4ccccc4)N3[C@@H](c3ccccc3OCCO)[C@]13C(=O)Nc1ccc(C#CCCO)cc13)CC2`, the z-score in test [1] is 0.51; in test [2] it was 1.69 (inactive); in [3], -0.442 (inactive); in [5], 1.54 (inactive); in test [6], 3.11 (inactive); in test [7], -0.456 (inactive). For the same molecule, the z-score in test [8] was -0.542 (inactive); in [9] it was -0.0397; in [13], -2.16; in test [14] it was 1.23 (inactive); in test [15], 0.211 (inactive); in test [16] it was 0.0914 (inactive). Also, the composite z-score in test [4] was 0.749 (inactive); in [10] it was -0.152; in [11], 0.138 (inactive); in test [12], 0.438.

As to `CCOC(=O)C1=CC[C@@H](c2ccccc2)N(S(=O)(=O)c2ccc(C)cc2)[C@H]1c1ccc(CC)cc1`, the z-score in [1] is 0.963; in test [2], 1.82 (inactive); in [3], -0.342 (inactive); in test [5] it was 0.806 (inactive); in test [6], 1.25 (inactive); in [7] it was -0.692 (inactive). Further, the z-score in test [8] is 0.629 (inactive); in test [9] it was -0.224; in [13] it was -1.89; in test [14] it was 0.868 (inactive); in [15] it was -0.0619 (inactive); in test [16] it was -0.606 (inactive). Also, the composite z-score was 0.207 (inactive) in test [4], -0.11 in [10], -0.223 (inactive) in test [11] and 0.487 in test [12].

As for `CO[C@H]1O[C@H](CO)[C@@H](OC(=O)Nc2ccccc2-c2ccccc2)[C@H](OC(=O)Nc2ccccc2-c2ccccc2)[C@@H]1OC(=O)Nc1ccccc1-c1ccccc1`, the z-score is -0.141 in test [1]; -0.652 (inactive) in [2]; -0.146 (inactive) in [3]; 1.31 (inactive) in [5]; 2.59 (inactive) in test [6]; 0.454 (inactive) in test [7]. Further, the z-score in test [8] was 0.434 (inactive); in test [9] it was 0.203; in test [13], -2.51; in test [14] it was -1.13 (inactive); in [15] it was -0.0022 (inactive); in [16], 0.119 (inactive). Besides, the composite z-score is 0.288 (inactive) in test [4], -0.0233 in test [10], 0.979 (inactive) in test [11] and 0.801 in test [12].

With `COc1ccc([Si](C)(C)[C@@H]2[C@@H](CCn3cc([C@H](O)c4ccccc4)nn3)O[C@]3(C(=O)N(Cc4cccc(N5CCC5=O)c4)c4ccccc43)[C@H]2C)cc1`, the z-score in test [1] was 0.736; in test [2], -0.0294 (inactive); in test [3], -0.939 (inactive); in test [5], 2.05 (inactive); in test [6], 1.01 (inactive); in [7], 0.603 (inactive). Besides, the z-score in [8] is 0.127 (inactive); in test [9] it was 0.123; in [13], -2.48; in test [14], -2.8 (inactive); in test [15], -0.529 (inactive); in [16], -0.414 (inactive). The composite z-score was 0.219 (inactive) in test [4], 0.0345 in [10], 0.863 (inactive) in test [11] and 0.46 in [12].

Regarding `CCCC1(C(=O)OC)C=C2C(=C(c3ccccc3)C(=O)C2C)CN1` (stereo not given), the z-score in test [1] was -0.913; in [2], 0.629 (inactive); in test [3], -1.85 (inactive); in test [5], 0.246 (inactive); in test [6] it was -0.0834 (inactive); in test [7] it was -0.0785 (inactive). Moreover, the z-score is -0.181 (inactive) in test [8]; -0.77 in test [9]; -0.105 in test [13]; -8.64 (active) in test [14]; -0.323 (inactive) in test [15]; -0.277 (inactive) in test [16]. Also, the composite z-score in [4] is -1.68 (inactive); in [10] it was 0.192; in test [11], 0.774 (inactive); in test [12] it was 0.871.

Regarding `O=C1C2C=CC(C(O)c3cc(C(F)(F)F)cc(C(F)(F)F)c3)N(Nc3ccccc3)C2C(=O)N1c1ccccc1` (stereo not given), the z-score in test [1] was -0.621; in [2], -3.15 (inactive); in test [3], -1.87 (inactive); in [5] it was 1.41 (inactive); in test [6], 0.596 (inactive); in test [7], -0.921 (inactive). For the same molecule, the z-score in test [8] is -0.284 (inactive); in [9], -2.49; in test [13] it was 0.0018; in test [14], -2.82 (inactive); in [15], 0.0811 (inactive); in [16], -0.017 (inactive). Also, the composite z-score is 0.399 (inactive) in test [4], 0.0191 in test [10], 0.926 (inactive) in [11] and 0.197 in test [12].
